From PubChem BioAssay (NCATS)
“And” between values parts separate entries of the source, which are not always exact repeats. Equal entries are not always repeated. Records with an inconclusive call do not appear. Where a call stands in place of a potency, no number is given. The source holds several records for some structures; these can differ, active in one and inactive in another. The source made the active and inactive calls. Calls follow the shape of the dose curve; as a rule, active = well fitted cell-killing curve with a large enough effect; inconclusive = small, poorly fitted or top-dose-only effect, or effect the other way; inactive = no such curve, though single readings can be large or run the other way.

Assays:
[1] = Viability qHTS for spleen associated tyrosine kinase inhibitor (SYKi) naive MV4-11 cells (AID 1963823); also: nearly all actives have a fitted effect of over 40% in size
Procedure, shortened: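 Cells: MV4-11, SYK inhibitor naive, 500 per well. Treatment: library compounds, 72 hr, 37 C, 5% CO2. Read-out: CellTiter-Glo luminescence after 10 min RT.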

[2] = Viability qHTS for spleen associated tyrosine kinase inhibitor (SYKi) drug resistant MV4-11 cells (AID 1963824); also: nearly all actives have a fitted effect of over 35% in size
Procedure, shortened: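 SYK inhibitor-resistant MV4-11 AML cells, 500 per well, added to predispensed compounds and incubated 72 hr at 37 C, 5% CO2. Viability measured by CellTiter-Glo luminescence after 10 min at room temperature.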
Potency is read from the fitted curve at half-maximal effect.

Row | Structure (SMILES) | Potency [1] | Potency [2] | viability (% of control) [1] | viability, % of control [2]
1 | C=C[C@H]1[C@H](O[C@@H]2O[C@H](CO)[C@@H](O)[C@H](O)[C@H]2O)OC=C(C(=O)OC)[C@H]1C/C=C(/C=O)[C@@H]1C(C(=O)OC)=CO[C@@H](O[C@@H]2O[C@H](CO)[C@@H](O)[C@H](O)[C@H]2O)[C@@H]1C=C | inactive | inactive | – | –
2 | C=CCc1ccc(O[C@@H]2O[C@H](CO[C@@H]3O[C@H](CO)[C@@H](O)[C@H](O)[C@H]3O)[C@@H](O)[C@H](O)[C@H]2O)c(O)c1 | inactive | inactive | – | –
3 | COc1ccc(OC2OC(CO[C@@H]3O[C@@H](C)[C@H](O)[C@@H](O)[C@H]3O)C(O)C(O)C2O)cc1OC (stereo not given in full) | inactive | inactive | – | –
4 | Cc1cc(C)c(CNC(=O)c2cc(-c3ccc(CN4CCOCC4)cc3)cc3c2cnn3C2CCCC2)c(=O)[nH]1 | inactive | inactive and 14.8 µM (active) | – | –
5 | CC1CC(O)CC(C)(C)C1(O)CCO (stereo not given) | inactive | inactive | – | –
6 | Cc1ccc2c(c1)C=Cc1cc(C)ccc1C2c1cn(Cc2ccc(C(=O)Nc3nn[nH]n3)o2)c(=O)[nH]c1=S | inactive | inactive | – | –
7 | C[C@@H]1O[C@@H](O[C@H]2[C@H](O[C@H]3[C@H](O[C@H]4CC[C@@]5(C)C(CC[C@]6(C)C5CC=C5[C@@H]7CC(C)(C)C[C@@H](O)[C@]7(C)CC[C@]56C)[C@@]4(C)CO)O[C@H](C(=O)O)[C@@H](O)[C@@H]3O)OC[C@H](O)[C@@H]2O)[C@H](O)[C@H](O)[C@H]1O (stereo not given in full) | – | – | 76.2% [at 9.25 µM] (inactive) | 84.4% [at 9.25 µM] (inactive)
8 | O=C(CC1NCCC[C@H]1O)Cn1cnc2cc(Br)c(Cl)cc2c1=O (stereo not given in full) | inactive | inactive | – | –
9 | Cc1ccc(OCCSc2ncccn2)c(Br)c1 | inactive | inactive | – | –
10 | CC1(C)C(=O)CCC2(C)C1C(O)C=C1COC(=O)C12O (stereo not given) | inactive | inactive | – | –
11 | Nc1nonc1-c1nc2cnccc2n1C1CC1 | 2.06 µM (active) | 2.31 µM (active) | – | –
12 | CCC(C)CC(=O)OC1C(=O)C(CO)=CC(O)C1C(C)C (stereo not given) | 2.59 µM (active) | 2.59 µM (active) | – | –
13 | N#C/C(=C\c1ccc(O)c(O)c1)C(=O)NCCCc1ccccc1 | 8.2 µM (active) | 8.2 µM (active) | – | –
14 | C[C@@H]1O[C@@H](O[C@H]2[C@H](O)[C@@H](O[C@@H]3O[C@H](CO)[C@H](O)[C@H](O)[C@H]3O)[C@H](O[C@H]3CC[C@@]4(C)C(CC[C@]5(C)C4CC=C4[C@@H]6CC(C)(C)CC[C@]6(C(=O)O[C@@H]6O[C@H](CO)[C@@H](O)[C@H](O)[C@H]6O)CC[C@]45C)C3(C)C)O[C@@H]2C(=O)O)[C@H](O)[C@H](O)[C@H]1O (stereo not given in full) | – | – | 82.7% [at 9.25 µM] (inactive) | 90.8% [at 9.25 µM] (inactive)
15 | O=C(O)c1cc(O[C@@H]2O[C@H](CO)[C@@H](O)[C@H](O)[C@H]2O)ccc1O | inactive | inactive | – | –
16 | CNS(=O)(=O)Nc1nccc(Cc2c(C)c3ccc(Oc4ncccn4)cc3oc2=O)c1F | 0.417 µM (active) | 0.59 µM (active) | – | –
17 | C[C@@H]1O[C@@H](O[C@@H]2[C@@H](O)[C@H](O[C@H]3CC[C@@]4(C)C(CC[C@]5(C)C4CC=C4[C@@H]6CC(C)(C)CC[C@]6(C(=O)O[C@@H]6O[C@H](CO)[C@@H](O)[C@H](O)[C@H]6O)CC[C@]45C)C3(C)C)O[C@H](C(=O)O)[C@H]2O)[C@H](O)[C@H](O)[C@H]1O (stereo not given in full) | – | – | 80.6% [at 9.25 µM] (inactive) | 81.8% [at 9.25 µM] (inactive)
18 | COC(=O)C1=CO[C@@H](O[C@@H]2O[C@H](CO)[C@@H](O)[C@H](O)[C@H]2O)[C@H]2[C@@H]1C=C[C@@]21C=C([C@H](C)O)C(=O)O1 | inactive | inactive | – | –
19 | O=C(CCCCC1CCCCC1)N1CCC(c2cnc[nH]2)CC1 | 13 µM (active) | 8.2 µM (active) | – | –
20 | CC1(C)CC[C@]2(C(=O)O[C@@H]3O[C@H](CO)[C@@H](O)[C@H](O)[C@H]3O)CC[C@]3(C)C(=CCC4[C@@]5(C)CC[C@H](O[C@@H]6O[C@H](C(=O)O)[C@@H](O)[C@H](O)[C@H]6O)[C@@](C)(CO)C5CC[C@]43C)C2C1 (stereo not given in full) | – | – | 98% [at 9.25 µM] (inactive) | 100% [at 9.25 µM] (inactive)
21 | COc1ccc2c(c1)C=C1Cn3c-2c(C2CCCCC2)c2ccc(cc23)C(=O)NS(=O)(=O)N(C)CCOCCN(C)C1=O | 16.4 µM (active) | 18.4 µM (active) | – | –
22 | NC(=O)c1cccc(-c2cc(O)cc(OC(=O)NC3CCCCC3)c2)c1 | inactive | inactive | – | –
23 | C/C=C(\C)[C@@H]1C(C)=C[C@@H]2[C@H]([C@@H]1/C=C/C=C/C(=O)O)[C@@H](C)CC[C@@H]2O | 6.4 µM (active) | 3.6 µM (active) | – | –
24 | C[C@@H]1C(=O)O[C@H]2CC34[C@H]5C[C@@H](C(C)(C)C)C36[C@@H](OC(=O)[C@@H]6O)O[C@@]4(C(=O)O5)[C@]21O (stereo not given in full) | inactive | inactive | – | –
25 | CCN(CC)C(=O)C(c1ccccc1)N1CCN(c2ccc(NC(=O)c3ccccc3-c3cccnc3)cc2F)CC1 (stereo not given) | inactive | inactive | – | –
26 | C=C1CCC2C(C)(CO[C@@H]3O[C@H](CO)[C@@H](O)[C@H](O)[C@H]3O)C(O)CCC2(C)C1C(=O)CC1=CCOC1=O (stereo not given in full) | inactive | inactive | – | –
27 | C[C@@H]1O[C@@H](O[C@@H]2[C@@H](O)[C@H](O[C@H]3[C@H](O[C@H]4CC[C@@]5(C)C(CC[C@]6(C)C5CC=C5[C@@H]7CC(C)(C)CC[C@]7(C(=O)O[C@@H]7O[C@H](CO)[C@@H](O)[C@H](O)[C@H]7O)CC[C@]56C)C4(C)C)O[C@H](C(=O)O)[C@@H](O)[C@@H]3O)OC[C@H]2O)[C@H](O)[C@H](O)[C@H]1O (stereo not given in full) | – | – | 62.1% [at 9.25 µM] (inactive) | 87.3% [at 9.25 µM] (inactive)
28 | O=C(CO)[C@@H](O)[C@H](O[C@@H]1O[C@H](CO)[C@H](O)[C@H](O)[C@H]1O)[C@H](O)CO | inactive | inactive | – | –

Row | Structure (SMILES) | Potency [1] | Potency [2] | viability (% of control) [1] | viability, % of control [2]
29 | CC(O)C1NC(=O)C2CCCN2C1=O (stereo not given) | inactive | inactive | – | –
30 | CO[C@H]1O[C@@H]2O[C@]3(C)CC[C@H]4[C@H](C)CC[C@@H]([C@H]1C)[C@@]24OO3 | 1.84 µM (active) | 2.91 µM (active) | – | –
31 | CC1=C2C(=O)C=C(CO)[C@@H]2[C@H]2OC(=O)[C@H](C)[C@@H]2[C@@H](O)C1 | inactive | inactive | – | –
32 | Cc1ccc(C(=O)/C=C/c2ccccc2)s1 | 8.2 µM (active) | 7.31 µM (active) | – | –
33 | CC(=O)OC1C(O)C(C)(O)C(/C=C/C(=O)O)C2(C)CCCC(C)(C)C12 (stereo not given) | inactive | inactive | – | –
34 | N[C@@H](CC(=O)Nc1ccc(Oc2cc(F)c(F)cc2Br)cc1)C(=O)O | inactive | inactive | – | –
35 | CC(O)/C=C/C1(O)C(C)C(O)C(O[C@@H]2O[C@H](CO)[C@@H](O)[C@H](O)[C@H]2O)CC1(C)C (stereo not given in full) | inactive | inactive | – | –
36 | CC(C)=CCC[C@@](C)(O)[C@H]1CC[C@]2(C)[C@@H]1[C@H](O)CC1[C@@]3(C)CC[C@H](O[C@@H]4O[C@H](CO)[C@@H](O)[C@H](O)[C@H]4O[C@@H]4O[C@H](CO)[C@@H](O)[C@H](O)[C@H]4O)C(C)(C)[C@@H]3CC[C@]12C (stereo not given in full) | inactive | inactive | – | –
37 | COC(=O)c1ccnc(-c2cc(C(=O)Nc3ccc(C4(N)CC4)cc3)ccn2)c1 | inactive | inactive | – | –
38 | COC(=O)C1=COC(OC2OC(CO)C(O)C(O)C2O)C2C1CC(OC(=O)C(O)CC(=O)O)C2C (stereo not given) | inactive | inactive | – | –
39 | O=C1C[C@@H](c2ccc(O)cc2)Oc2cc(O)ccc21 | 11.6 µM (active) | 14.6 µM (active) | – | –
40 | CC(=O)O[C@@H]1[C@H](OC(C)=O)C[C@@]2(C)C(CC[C@@H](C)[C@]23Cc2c(O)cc4c(c2O3)CN([C@@H](CCC(=O)O)C(=O)O)C4=O)C1(C)C (stereo not given in full) | inactive | inactive | – | –
41 | CNC(=O)c1ccc2c(c1)CCO[C@H]2CCN1CCN(c2ccc(C(N)=O)cc2)CC1 | inactive | inactive | – | –
42 | COc1cc(/C=C/C(=O)O[C@@H]2C[C@](O)(C(=O)O)C[C@@H](O)[C@H]2O)ccc1O | inactive | inactive | – | –
43 | CC1COC(Nc2ccc3ncnc(Nc4ccc(OCc5nccs5)c(Cl)c4)c3c2)=N1 (stereo not given) | 9.2 µM (active) | 9.2 µM (active) | – | –
44 | COc1c2c(c(C)c3c1C(=O)OC3)O[C@@]1(C)CCC3(C(C)(C)O)OC(=O)CC[C@]3(C)[C@H]1C2 (stereo not given in full) | inactive | inactive | – | –
45 | CC1(C)O[C@@]2(C)CC[C@@H]1C[C@@H]2OC1OC(CO)C(O)C(O)C1O (stereo not given in full) | inactive | inactive | – | –
46 | CC/C=C\CCO[C@@H]1O[C@H](CO)[C@@H](O)[C@H](O)[C@H]1O | inactive | inactive | – | –
47 | CCOC(=O)C1=C(N)Oc2ccc(Cl)cc2C1C(C#N)C(=O)OCC (stereo not given) | inactive | inactive | – | –
48 | O=C(Nc1ccccc1)N1CCN(c2nc(-c3ccccc3)ns2)CC1 | 14.6 µM (active) | 16.4 µM (active) | – | –
49 | CC1CCCCN1CCCOC(=O)c1ccc(OC2CCCCC2)cc1 (stereo not given) | 8.41 µM (active) | 13.3 µM (active) | – | –
50 | CC1(N)CCN(c2cccnc2NC(=O)c2nc(-c3ncccc3C(F)(F)F)cnc2N)CC1 | 5.9 µM (active) | 11.8 µM (active) | – | –
51 | COc1c(Nc2ncc(Cl)c(N[C@H]3[C@@H](C(N)=O)[C@@H]4C=C[C@H]3C4)n2)ccc2c1CC[C@@H](N1CCOCC1)CC2 | 0.231 µM (active) | 0.291 µM (active) | – | –
52 | O=C(Nc1nc2cc(C(F)(F)F)cc(NC3CC3)n2n1)c1cccnc1 | 3.66 µM (active) | 2.59 µM (active) | – | –
53 | CN(Cc1cccs1)c1ncnc2ccc(-c3ccc4c(c3)OCO4)cc12 | 11.6 µM (active) | 11.6 µM (active) | – | –
54 | O=C1NC(Cc2ccccc2)C(=O)N2CCCC12 (stereo not given) | inactive | inactive | – | –
55 | O=C(NC1CCN(CCCCC2(C(=O)NCC(F)(F)F)c3ccccc3-c3ccccc32)CC1)c1ccccc1-c1ccc(C(F)(F)F)cc1 | 2.59 µM (active) | 2.59 µM (active) | – | –
